According to PubChem BioAssay AID540256 (National Center for Advancing Translational Sciences (NCATS), 2011):
Among all 300,000 compounds or so, about 3,700 (1.2%) were called active. Another 20% or so got no clear call; they are omitted. Calls come from the whole dose curve; tested in HEK293 cells. Only a selection was taken, and actives are over-represented in it overall.

Assay: qHTS for Inhibitors of binding or entry into cells for Lassa Virus; note: nearly all actives have a fitted effect of over 50% in size
Conditions: Lassa virus pseudotype entry inhibition, cell reporter; series mostly up to 37.9 µM; activity change, negative = inhibition: at the top concentration
% is set by controls: 0 for no effect and ±100 for the full control effect; potency is the fitted concentration of half-maximal effect.

| Structure (SMILES) | activity change, negative = inhibition | Potency |
| --- | --- | --- |
| O=C(Cn1c(-c2cccs2)cc2ccccc21)NCCc1ccc(Cl)cc1 | 8.67% [at 46.1 µM] (inactive) | – |
| COC(=O)c1cc(C(=O)NC(C)C2CC3CCC2C3)cc([N+](=O)[O-])c1 (stereo not given) | 1.88% (inactive) | – |
| COC(=O)CC(CC(=O)OC)n1cccc1 | 19.3% [at 46.1 µM] (inactive) | – |
| O=C(Oc1cccc(N2C(=O)C3C4c5ccccc5C(c5ccccc54)C3C2=O)c1)c1ccco1 (stereo not given) | – | 8.91 µM (active) |
| Cc1ccc(OCC(=O)NNC(=S)NCc2ccccc2)cc1 | -3.7% (inactive) | – |
| COc1ccc(NC(=O)/C(C#N)=C\c2cc(OC)c(OCc3ccc(C(=O)O)cc3)cc2Br)cc1 | 12.9% (inactive) | – |
| CC(=O)Nc1ccc(C(=O)/C=C/c2ccc[nH]2)cc1 | -3.48% (inactive) | – |
| CS(=O)(=O)c1ccc(-c2nnc(NC(=O)c3ccc4c(c3)OCCO4)o2)cc1 | -1.29% [at 46.1 µM] (inactive) | – |
| Cc1noc(C)c1/C=N/Nc1ccc2ccccc2n1 | -25.4% (inactive) | – |
| CCCCOc1ccc(N(CC(=O)NCC2CCCO2)C(=O)CCC(=O)Nc2cc(C)ccn2)cc1 (stereo not given) | – | 23.1 µM (active) |
| CC(C=Cc1ccccc1)=NNS(=O)(=O)c1ccc([N+](=O)[O-])cc1 | -16.9% [at 46.1 µM] (inactive) | – |
| CCS(=O)(=O)Nc1ccc(C2=NN(C(C)=O)C(c3cccs3)C2)cc1 (stereo not given) | -18.5% (inactive) | – |
| COc1ccc(-c2csc3ncnc(N4CCN(S(=O)(=O)c5ccccc5C#N)CC4)c23)cc1 | -7.67% (inactive) | – |
| Cc1ccccc1NC(=O)c1cc(S(=O)(=O)N2CCOCC2)cs1 | 11.5% (inactive) | – |
| Cc1ccc(CNC(=O)COc2ccc(S(=O)(=O)NC(C)C)cc2)cc1 | -27.2% (inactive) | – |
| O=C1CCN(C(=S)NCCc2ccccc2)CC1 | 4.58% (inactive) | – |
| COC(=O)c1ccc(C(=O)OC)c(NC(=S)N2CCCCC2)c1 | 3.3% (inactive) | – |
| Cc1[nH]c2ccc(S(N)(=O)=O)cc2c1C | 13.6% (inactive) | – |
| O=C(Nc1ccccc1Cl)c1ccc2nsnc2c1 | 1.68% (inactive) | – |
| NC(=O)c1ccccc1N(Cc1ccccc1)S(=O)(=O)c1ccccc1 | -13.9% [at 46.1 µM] (inactive) | – |
| Cc1[nH]n(C)c(=O)c1N=Nc1ccc(S(C)(=O)=O)cc1 | 2.14% (inactive) | – |
| COc1ccc(-c2cn3nc(N4CCC(C(=O)Nc5cccc(C)c5C)CC4)sc3n2)cc1 | 18.7% [at 46.1 µM] (inactive) | – |

| Structure (SMILES) | activity change, negative = inhibition | Potency |
| --- | --- | --- |
| CC(CC(=O)N1CCN(c2ccccc2)CC1)S(=O)(=O)c1ccc2c(c1)NC(=O)CS2 (stereo not given) | -3.54% [at 46.1 µM] (inactive) | – |
| CC(C)CC(=O)c1c[nH]c(C(=O)NCc2ccccc2)c1 | – | 7.94 µM (active) |
| Cn1c(C(=O)NCCN2CCc3ccccc3C2)cc2c(=O)[nH]c3ccccc3c21 | – | 0.92 µM (active) |
| COc1ccccc1OCc1nc2ccccc2s1 | – | 10 µM (active) |
| N#CCc1c[nH]c2ccc([N+](=O)[O-])cc12 | 17.9% [at 46.1 µM] (inactive) | – |
| COCCN(CCOC)C(=S)Nc1ccccc1Cl | -7.1% (inactive) | – |
| O=C(Nc1nc2ccccc2s1)c1ccc2c(c1)OCO2 | – | 2.51 µM (active) |
| O=C(CSc1nc2[nH]c(=O)[nH]c(=O)c2s1)Nc1cccc(F)c1 | 9.68% (inactive) | – |
| O=C(O)C1C2C=CC(O2)C1C(=O)Nc1ccccn1 (stereo not given) | 10.9% [at 46.1 µM] (inactive) | – |
| Fc1ccc(-n2ncc3c(Nc4ccc(Oc5ccccc5)cc4)ncnc32)cc1 | 27% [at 46.1 µM] (inactive) | – |
| O=C(Nc1cccc(S(=O)(=O)N2CCOCC2)c1)C12CC3CC(CC(C3)C1)C2 | 0.293% [at 46.1 µM] (inactive) | – |
| O=C1CCc2cc(S(=O)(=O)Nc3ccc(C(F)(F)F)cc3)cc3c2N1CC3 | 0.263% (inactive) | – |
| Cn1cc([N+](=O)[O-])c(C(=O)Nc2cnn(Cc3ccc(F)cc3)c2)n1 | -15% (inactive) | – |
| CN1CCOC1c1ccc(C2OCCN2C)cc1 (stereo not given) | 0.075% (inactive) | – |
| COc1ccc(-c2cc(C(=O)N(C)Cc3ccccc3)c3ccccc3n2)cc1 | – | 10 µM (active) |
| COC(=O)c1ccc(C(=O)OC)c(NC(=S)N2CCN(c3cc(Cl)ccc3C)CC2)c1 | – | 4.47 µM (active) |
| COCCNc1cc(-c2ccccc2)nc2cc(-c3cccc(F)c3)nn12 | -7.91% [at 46.1 µM] (inactive) | – |
| Fc1ccc2[nH]c3c(N4CCN(Cc5ccc6c(c5)OCO6)CC4)ncnc3c2c1 | – | 15.8 µM (active) |
| CCNC(=O)CCc1nc(-c2ccc(C)cc2)no1 | 24.1% (inactive) | – |
| COc1ccccc1N(CCOc1ccccc1)S(=O)(=O)c1ccccc1 | 20.1% [at 46.1 µM] (inactive) | – |
| CCN(CC(=O)Nc1ccc(OC)cc1)C(=O)c1ccc(Cl)c(S(=O)(=O)N2CCCC2)c1 | -5.74% (inactive) | – |
| CCC[C@@H]1C[C@@]1(CCC)[C@@H](NC(=O)c1ccccc1)c1ccc(C(=O)OC)cc1 | 0.512% (inactive) | – |

| Structure (SMILES) | activity change, negative = inhibition | Potency |
| --- | --- | --- |
| C/C(CC(=O)Nc1cccc(F)c1)=N\NC(=O)C(=O)NC1CCCCC1 | 3.34% (inactive) | – |
| CCN(CC)S(=O)(=O)c1ccc(N(C)Cc2ccc(C(F)(F)F)cc2)nc1 | – | 4.47 µM (active) |
| COc1ccc(CCNC(=S)N2CCN(S(=O)(=O)c3ccc(Cl)cc3)CC2)cc1 | 0.0467% (inactive) | – |
| O=C(NCCc1ccccc1)c1c[nH]c2ccc(F)cc2c1=O | 2.46% [at 46.1 µM] (inactive) | – |
| CCOc1ccc(C(=O)NCC(=O)N2CCCCCCC2)cc1OCC | -15.1% (inactive) | – |
| O=c1[nH]c2c(c(=O)n1-c1ccccc1)CCO2 | -1.14% (inactive) | – |
| Cc1cccc(C(=O)Nc2nnc(Cc3c[nH]c4ccccc34)s2)c1 | 0.566% (inactive) | – |
| COc1ccc(Cn2c(C(=O)O)c(CNCCc3cccs3)c3ccc(OC)cc32)cc1 | -13.2% [at 46.1 µM] (inactive) | – |
| CCC(=O)/C(=C(/O)c1ccccc1)c1nc2ccccc2[nH]1 | -7.18% [at 46.1 µM] (inactive) | – |
| CS(=O)(=O)Nc1ccc(C2=NN(S(C)(=O)=O)C(c3cccs3)C2)cc1 (stereo not given) | -10.6% (inactive) | – |
| CN(C)CCCNC(=S)NCc1ccc(Cl)cc1 | 4.48% (inactive) | – |
| O=C(NCCSCc1ccccc1)c1ccc(Cl)c(S(=O)(=O)N2CCOCC2)c1 | 2.76% (inactive) | – |
| CCC/C=C(\CCC)C(NC(=O)Cc1ccccc1)c1ccc(C(=O)OC)cc1 (stereo not given) | – | 6.51 µM (active) |
| O=[N+]([O-])c1ccc(N=NNc2ccc([N+](=O)[O-])cc2)cc1 | -8.18% [at 46.1 µM] (inactive) | – |
| COc1ccc(NS(=O)(=O)c2ccc(C)c(C(=O)NCC(c3cccs3)N3CCOCC3)c2)cc1 (stereo not given) | 6.31% (inactive) | – |
| Cc1oc(-c2ccccc2)nc1Cn1c(SCc2cccc(C(F)(F)F)c2)nc2cccnc21 | -28.6% [at 46.1 µM] (inactive) | – |
| COc1ccc(C(C(=O)NC2CCCCC2)N(C(=O)CCl)c2ccccc2Cl)cc1 (stereo not given) | -0.988% (inactive) | – |
| Cn1cc(C2OC(=O)c3ccccc32)c2ccccc21 (stereo not given) | -3.46% [at 46.1 µM] (inactive) | – |
| O=c1oc2ccccc2cc1-c1cn(-c2ccccc2)c(=S)[nH]1 | – | 0.891 µM (active) |
| CN(CC(=O)Nc1ccccc1C(F)(F)F)C(=O)Cc1ccccc1F | 1.54% (inactive) | – |
| Cc1ccc(S(=O)(=O)c2nc(-c3cccs3)oc2NCc2cccnc2)cc1 | 2.99% (inactive) | – |
